In the library only some 2.2% were active in any assay of this set; here they are far more common.
aSyn yeast inh = alpha-synuclein toxicity inhibition in yeast; actives 0.14% (n = 370,000); Yeast expressing alpha-synuclein, growth rescue, BacTiter-Glo, 24 h; Potency, µM (titrated, usually from 46.1 µM), hits mostly activators; AID 652106; also: nearly all actives have a fitted effect of over 65% in size
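Readout is rescue of growth in alpha-synuclein-expressing yeast, so inhibitors of toxicity appear as activators. Growth after 24 hr at 30 deg C in galactose medium is quantified by luminescence.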
Mito fusion act = inhibitors of mitochondrial division or activators of mitochondrial fusion. Potency, µM (top dose mostly 46.1 µM), hits mostly activators. actives 0.23% (n = 320,000). S. cerevisiae fusion-defective mutant growth rescue, CellTiterGlo 48 h; also: nearly all actives have a fitted effect of over 45% in size
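Yeast fusion mutant, YPEG (non-fermentable carbon), compound, 48 h at 37C non-permissive; CellTiterGlo added, 10 min RT, luminescence read. Rescued growth = division inhibition.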
Abeta yeast res = compounds reversing amyloid beta toxicity in yeast | yeast expressing A-beta42, growth rescue, OD600, 48 h; response scale: 0% DMSO, 100% iron-clioquinol control | Potency, µM (doses to about 46.1 µM), most hits filed as activators | actives 0.063% (n = 410,000) | AID 1347071; also: nearly all actives have a fitted effect of over 55% in size
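Yeast A-beta toxicity model in growth medium with pinned compounds, 48 h at 30 C; growth read as absorbance at 600 nm. Normalized to FeCl3/clioquinol equimolar mix (positive) and DMSO (negative).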
TDP43 rescue = TDP-43 toxicity inhibition in yeast | TDP-43 expressing yeast growth rescue, BacTiter-Glo, 24 h | Potency, µM (highest dose often 46.1 µM), actives largely listed as activators | actives 1.8% (n = 410,000) | AID 652104; also: nearly all actives have a fitted effect of over 50% in size
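Galactose-induced TDP-43 yeast, OD600=0.02, compound pinned; 24 hr, 30 deg C; BacTiter-Glo luminescence for growth. Inhibitors of TDP-43 toxicity read as activators.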
FUS suppressor = FUS proteinopathy suppression in yeast | Potency, µM (highest dose often 76.6 µM), usual class: activators | S. cerevisiae FUS-expressing, growth rescue, OD600, 24 h | actives 0.24% (n = 390,000); also: nearly all actives have a fitted effect of over 55% in size
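Restored growth of FUS-toxic S. cerevisiae, read as 600 nm absorbance after 24 h at 30C in galactose medium (starting OD 0.005). Controls CP55940 and DMSO.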
Hits are given with their value; 0 = inactive; ? = inconclusive; - = no result given; [ ] = remark or other dose. Calls follow the shape of the dose curve; as a rule, active = well fitted curve in the direction sought with a large enough effect; inconclusive = small, poorly fitted or top-dose-only effect, or another doubt; inactive = no such curve, though single readings can be large; an effect the other way counts as inactive or inconclusive.

SMILES	aSyn yeast inh	Mito fusion act	Abeta yeast res	TDP43 rescue	FUS suppressor
CCc1ccc(C(=O)c2cn(Cc3ccc(F)cc3)c3cc(OC)c(OC)cc3c2=O)cc1	-	-	0	?	35µM
COc1ccc(C(C)(NC(C)=O)c2nc(-c3cccc(C(F)(F)F)c3)cs2)cc1 (stereo not given)	0	-	0	35µM	?
COc1ccccc1C(C)NC(=O)Cc1ccc(S(=O)(=O)N2CCOCC2)s1 (stereo not given)	0	0	0	0	0
CCc1ccc(-c2c(C)sc(NC(C)=O)c2C(N)=O)cc1	0	0	0	16µM	0
CS(=O)(=O)c1nc(-c2ccc(F)cc2)cc(C(F)(F)F)n1	0	0	0	0[0.397 µM]	0
CC(C)(C#N)Nn1cnnc1	0	0	0	0	16µM
CCOc1ccc(C(=O)CCC(=O)Nc2ccccc2C)cc1	0	0	0	?	0
COc1ccccc1NC(=O)COC(=O)/C=C/c1cccs1	0	-	0	14.1µM	-
C[C@@H]1CN([C@H](C)CO)C(=O)c2cc(/C=C/c3ccccc3)cnc2O[C@H]1CN(C)C(=O)NC1CCCCC1	0	-	0	0	0
COC(=O)C1=CN(c2ccc(OC)cc2)C(N)=C(C#N)C1c1ccc(OC)cc1 (stereo not given)	0	-	0	0	?
COc1ccc(C=C(c2nc3ccccc3s2)c2nc3ccccc3s2)cc1O	0	?	0	?	?
O=C(CN1C(=O)CCSc2ccc(S(=O)(=O)N3CCCC3)cc21)NCc1ccccc1Cl	0	0	0	0	0
COc1cc2c(cc1OC)CN(C(=O)Nc1ccccc1Cl)CC2	0	0	0	11µM	0
Cc1ccc2c(=O)cc(C(=O)Nc3c(C)n(C)n(-c4ccccc4)c3=O)oc2c1C	-	-	0	0	0
CC(C)(C)c1ccc(C(=O)NCc2nnc(SCC(=O)NCC3CCCO3)o2)cc1 (stereo not given)	0	0	0	0	0
CN(/N=C/c1ccc(O)cc1O)c1ncc(C(F)(F)F)cc1Cl	0	0	?	35µM	0
O=C(Nc1cccc(O)c1)c1ccc([N+](=O)[O-])cc1Cl	0	0	0	0	0
CCOC(=O)N1CCC2(CC1)NC(=O)c1ccccc1N2	0	-	0	0	0
C/C(=N\Nc1cc(C)nc(-c2ccccc2O)n1)c1ccccc1O	0	0	0	11.2µM	0
CCC(C)Cn1c(/C=C/c2ccccc2)nc2ccccc21 (stereo not given)	-	-	0	14µM	0
O=c1c2ccccc2nnn1COc1cccc2ccccc12	?	0	0	12.6µM	0
Cc1cc(Cl)ccc1OCC(=O)N1CC(C)CC(C)C1 (stereo not given)	0	0	0	?	0
COc1ccc(NC(=O)C2CCN(C(=O)c3sc4nc[nH]c(=O)c4c3C)CC2)cc1Cl	-	-	0	0	0
O=C(COc1ccccc1)Nc1nnc(-c2ccco2)o1	0	0	0	?	0
C=C1C(=O)[C@]23C[C@H]1CCC2[C@@]1(C)C(C[C@@H]3O)[C@](C)(C(=O)OC)CC[C@@H]1O (stereo not given in full)	0	-	0	3.2µM	0
SMILES	aSyn yeast inh	Mito fusion act	Abeta yeast res	TDP43 rescue	FUS suppressor
CN(Cc1cc(=O)n2ccsc2n1)c1ccccc1	0	0	0	?	0
Cc1nc(CSc2nnc(Nc3cccc(C)c3C)s2)cs1	0	0	0	7.9µM	-
CCCNC(=O)Cn1c(=O)c2cccn2c2cccnc21	-	-	0	0	0
O=C(c1ccco1)c1cn(CCOc2ccc(F)cc2)c2ccccc12	-	-	0	18µM	0
S=C(S)OC1CC2CC1C1CCCC21 (stereo not given)	0	18.4µM	0	0	0
Cc1ccc(C)c(OCCn2c(C3CC(=O)N(Cc4ccc(F)cc4)C3)nc3ccccc32)c1 (stereo not given)	-	-	0	35.5µM	?
O=C1CSC(c2cccc([N+](=O)[O-])c2)N1Cc1ccccc1 (stereo not given)	0	0	0	0	0
Cc1cc(C)c(NS(=O)(=O)c2ccc3c(c2)CC(C)N3C(=O)C2CCC2)c(C)c1 (stereo not given)	-	-	0	11µM	?
COc1ccc(C(=O)O/N=C(\N)c2cccc(C)c2)cc1OC	0	?	0	22µM	0
O=C(Nc1ccc(F)c(Cl)c1)C1Cc2c(-c3cccc(F)c3)ccnc2O1 (stereo not given)	?	-	0	18µM	0
CCCCN(C(=O)CC1CCCCC1)c1c(N)n(CCCC)c(=O)[nH]c1=O	?	-	0	0	0
COc1cccc(-c2nc(S(=O)(=O)c3ccc(C)cc3)c(N3CCCCC3)o2)c1	-	-	0	0	0

Screening data as filed in PubChem BioAssay.
